Experimental data reported in PubChem BioAssay (NCATS).
Where “and” joins values, the source holds several entries; their conditions need not be identical. Equal entries are not always repeated. Records with an inconclusive call do not appear. A call without a number means that no potency is given here. Unmarked numbers belong to inactive results. Calls of active or inactive are those of the source. Unless noted, the call rests on the fitted dose curve; in most records, active means well fitted curve in the direction sought with a large enough effect; inconclusive means small, poorly fitted or top-dose-only effect, or another doubt; inactive means no such curve, though single readings can be large; an effect the other way counts as inactive or inconclusive.

Experiments:
[1] = target: Cellular tumor antigen p53 (Homo sapiens) (UniProt P04637); experiment: Primary qHTS for small molecule compounds that upregulate eGFP-tagged delta133p53alpha (in N-terminal) cells. (AID 2060322); details: NCI-H358 eGFP-delta133p53alpha fluorescence, 24 h; activation: hits give high values; further: nearly all actives have a fitted effect of over 75% in size; further: potency means the concentration at half of the fitted maximal effect; on activation: series mostly up to about 56 µM
Cellular tumor antigen p53 (Homo sapiens), sequence (P04637 whole entry, looked up): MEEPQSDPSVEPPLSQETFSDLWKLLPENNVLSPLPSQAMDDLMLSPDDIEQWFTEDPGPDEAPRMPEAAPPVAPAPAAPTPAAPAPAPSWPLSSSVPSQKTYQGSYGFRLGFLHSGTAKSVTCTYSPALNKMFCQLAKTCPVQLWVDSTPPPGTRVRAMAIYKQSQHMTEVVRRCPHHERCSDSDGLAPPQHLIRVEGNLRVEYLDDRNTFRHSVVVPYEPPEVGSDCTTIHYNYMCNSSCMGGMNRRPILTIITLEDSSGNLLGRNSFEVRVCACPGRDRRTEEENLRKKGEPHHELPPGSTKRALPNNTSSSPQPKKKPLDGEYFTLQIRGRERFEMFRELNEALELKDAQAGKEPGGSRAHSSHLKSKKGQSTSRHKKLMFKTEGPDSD
How it was run: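 NCI-H358 cells pre-induced 24 h with 10 ng/ml doxycycline to express N-terminal eGFP-delta133p53alpha, then dosed 24 h at 37C without doxycycline; fixed, Hoechst-stained, GFP intensity by laser scanning cytometry, normalized to DMSO (0%) and 57.5 uM 5-azacytidine (100%).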

[2] = target: Cellular tumor antigen p53 (Homo sapiens) (UniProt P04637); experiment: Primary qHTS for small molecule compounds that upregulate eGFP-tagged delta133p53alpha (in C-terminal) cells. (AID 2060324)
How it was run: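 NCI-H358 cells pre-induced 24 h with 100 ng/ml doxycycline to express delta133p53alpha-eGFP, then dosed in doxycycline-free medium for 24 h at 37C. Fixed, Hoechst-stained; GFP intensity by laser scanning cytometry, normalized to DMSO wells.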

[3] = target: Aldehyde dehydrogenase, mitochondrial (Homo sapiens) (UniProt P05091); experiment: qHTS for Inhibitors of the Aldehyde Dehydrogenase Family (ALDH2) Validation screens (AID 2061302; active means well fitted inhibition curve with a large enough effect; title and protocol of this record describe different tests; further: potency means the concentration at half of the fitted maximal effect)
[4] = target: Aldehyde dehydrogenase, mitochondrial (Homo sapiens) (UniProt P05091); experiment: qHTS for Inhibitors of the Aldehyde Dehydrogenase Family (ALDH2) Confirmatory screens (AID 2061303; active means well fitted inhibition curve with a large enough effect; title and protocol of this record describe different tests; further: nearly all actives have a fitted effect of over 45% in size)
[5] = qHTS for Inhibitors of the Aldehyde Dehydrogenase Family (ALDH1A2, ALDH1A3, ALDH2, ALDH3A1) (AID 2061307); further: nearly all actives have a fitted effect of over 50% in size
[6] = target: Retinaldehyde dehydrogenase 3 (Homo sapiens) (UniProt P47895); experiment: qHTS for Inhibitors of the Aldehyde Dehydrogenase Family (ALDH1A3) Confirmatory screens (AID 2061311); further: nearly all actives have a fitted effect of over 60% in size
[7] = target: Retinaldehyde dehydrogenase 3 (Homo sapiens) (UniProt P47895); experiment: qHTS for Inhibitors of the Aldehyde Dehydrogenase Family (ALDH1A3) Validation screen (AID 2061312); further: nearly all actives have a fitted effect of over 45% in size
[8] = target: Retinaldehyde dehydrogenase 3 (Homo sapiens) (UniProt P47895); experiment: qHTS for Inhibitors of the Aldehyde Dehydrogenase Family (ALDH1A3) Primary screen (AID 2061315)
[9] = target: Aldehyde dehydrogenase, mitochondrial (Homo sapiens) (UniProt P05091); experiment: qHTS for Inhibitors of the Aldehyde Dehydrogenase Family (ALDH2) Primary screen (AID 2061308); further: nearly all actives have a fitted effect of over 55% in size
[10] = target: Retinal dehydrogenase 2 (Homo sapiens) (UniProt O94788); experiment: qHTS for Inhibitors of the Aldehyde Dehydrogenase Family (ALDH1A2) Confirmation screens (AID 2061314); further: nearly all actives have a fitted effect of over 65% in size
[11] = target: Aldehyde dehydrogenase 1A1 (Homo sapiens) (UniProt P00352); experiment: qHTS for Inhibitors of the Aldehyde Dehydrogenase Family (ALDH1A1) Confirmatory screens (AID 2061316); further: nearly all actives have a fitted effect of over 65% in size

Cc1ccc(O)c(N=Nc2ccccc2)n1
activation [1]: 34% | Potency [2]: inactive | Potency [3]: inactive

O=C(O)COCCN1CCN(C(c2ccccc2)c2ccc(Cl)cc2)CC1 (stereo not given)
activation [1]: 0.565% and 21.7% and -7.29% | Potency [2]: inactive | Potency [3]: inactive

COc1cc2c(CCNC(C)=O)c[nH]c2cc1O
activation [1]: -10.8% | Potency [2]: inactive | Potency [3]: inactive

c1cnc(N2CCN(Cc3ccc4c(c3)OCO4)CC2)nc1
activation [1]: 8.37% and 9.57% | Potency [2]: inactive | Potency [3]: inactive

CN(CCCOc1ccc(Cc2ccccc2)cc1)CCC(=O)O
activation [1]: -0.922% and -7.16% | Potency [2]: inactive | Potency [3]: inactive | Potency [4]: inactive | Potency [5]: inactive | Potency [6]: inactive | Potency [7]: inactive | Potency [8]: inactive

COc1cc(C(=O)OCCCN2CCCN(CCCOC(=O)c3cc(OC)c(OC)c(OC)c3)CC2)cc(OC)c1OC
activation [1]: -3.95% and -82% | Potency [2]: inactive | Potency [3]: inactive

COc1ccc2c(c1OC)C(=O)O[C@@H]2[C@H]1c2c(cc3c(c2OC)OCO3)CCN1C
Potency [1]: 21.9 µM (active) | Potency [2]: inactive | Potency [3]: inactive

CC(=O)Oc1cc(C(C)C)c(OCCN(C)C)cc1C
activation [1]: -0.837% and 6.26% | Potency [2]: inactive | Potency [3]: inactive

Oc1ccc(C2CNCc3sccc32)cc1O (stereo not given)
activation [1]: 8.23% | Potency [2]: inactive | Potency [3]: inactive

CCN(CC)CCOC(=O)c1cc(Cl)c(N)cc1OC
activation [1]: -18.7% | Potency [2]: inactive | Potency [3]: inactive

CC(CN1c2ccccc2Sc2ccccc21)N(C)C (stereo not given)
activation [1]: -20.9% and -2.49% | Potency [2]: inactive | Potency [3]: inactive

O=c1[nH]c(=O)c2nc3ccccc3nc2[nH]1
activation [1]: -4.5% | Potency [2]: inactive | Potency [3]: inactive

Cc1cccc(/C=C/c2ccccc2)n1
activation [1]: -2.77% | Potency [2]: inactive | Potency [3]: inactive

Cc1cc(N)c2ccccc2[n+]1CCCCCCCCCC[n+]1c(C)cc(N)c2ccccc21
activation [1]: 10% | Potency [2]: inactive | Potency [3]: inactive | Potency [4]: inactive | Potency [5]: inactive | Potency [9]: inactive | Potency [6]: inactive | Potency [7]: inactive | Potency [10]: inactive | Potency [8]: inactive | Potency [11]: inactive

CC(O)C(O)[C@H]1CNc2nc(N)[nH]c(=O)c2N1 (stereo not given in full)
activation [1]: -13.4% | Potency [2]: inactive | Potency [3]: 8.91 µM (active)

CN1CCN(CCCN2c3ccccc3Sc3ccc(Cl)cc32)CC1
activation [1]: 23.2% and -10.9% and -6.59% | Potency [2]: inactive | Potency [3]: inactive

COc1ccccc1CN[C@@H]1CCCN[C@@H]1c1ccccc1
activation [1]: -89.1% | Potency [2]: inactive | Potency [3]: inactive

Cc1cccc(C2CN(C)CCc3c2cc(O)c(O)c3Cl)c1 (stereo not given)
activation [1]: -49.3% | Potency [2]: inactive | Potency [3]: inactive

CCC1(O)CC2CN(CCc3c([nH]c4ccccc34)[C@@](C(=O)OC)(c3cc4c(cc3OC)N(C=O)C3[C@]45CCN4CC=C[C@@](CC)([C@@H](OC(C)=O)[C@]3(O)C(=O)OC)[C@H]45)C2)C1 (stereo not given in full)
activation [1]: 32.1% | Potency [2]: inactive | Potency [3]: inactive

NS(=O)(=O)c1cc2c(cc1Cl)NC(C1CC3C=CC1C3)NS2(=O)=O (stereo not given)
activation [1]: -1.69% and -18.7% | Potency [2]: inactive | Potency [3]: inactive

CCc1c(C)[nH]c2c1C(=O)C(CN1CCOCC1)CC2 (stereo not given)
activation [1]: 4.18% and -34.4% | Potency [2]: inactive | Potency [3]: inactive

NC1CCN(O)C1=O (stereo not given)
activation [1]: -20% | Potency [2]: inactive | Potency [3]: inactive

C=CCN1CCc2cc(O)c(O)cc2C(c2ccccc2)C1 (stereo not given)
activation [1]: -43.2% | Potency [2]: inactive | Potency [3]: inactive

C1CCc2nnnn2CC1
activation [1]: -8.09% | Potency [2]: inactive | Potency [3]: inactive

NC(N)=Nc1nc(CSCC/C(N)=N/S(N)(=O)=O)cs1
activation [1]: -9.6% and 12.2% | Potency [2]: inactive | Potency [3]: inactive

OCCN1CCN(CCCN2c3ccccc3C=Cc3ccccc32)CC1
activation [1]: -10.7% and -5.62% | Potency [2]: inactive | Potency [3]: inactive

CCCCCC[C@@H]([C@@H](C)O)n1cnc2c(N)ncnc21
activation [1]: -41.6% | Potency [2]: inactive | Potency [3]: inactive

CCCN(CCc1ccccc1)C1CCc2c(O)cccc2C1 (stereo not given)
activation [1]: -29.6% | Potency [2]: inactive | Potency [3]: inactive

O=c1[nH]c(=S)[nH]c(-c2ccccc2)c1Cc1c(O)ccc2ccccc12
activation [1]: -41.1% | Potency [2]: inactive | Potency [3]: inactive

CCCCOc1cc(CC2CNC(=O)N2)ccc1OC (stereo not given)
activation [1]: -11.2% | Potency [2]: inactive | Potency [3]: inactive

CCCn1c(=O)c2[nH]c(-c3ccc(S(=O)(=O)O)cc3)nc2n(CCC)c1=O
activation [1]: -6.22% | Potency [2]: inactive | Potency [3]: inactive

CCCn1cnc2c1c(=O)n(CCCCC(C)=O)c(=O)n2C
activation [1]: 0.837% and -17.3% | Potency [2]: inactive | Potency [3]: inactive | Potency [4]: inactive | Potency [5]: inactive | Potency [6]: inactive | Potency [7]: inactive | Potency [10]: inactive | Potency [11]: inactive
